{
  "source": "paper PMC5540273",
  "about": "(PLoS ONE, 2017);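 further: KINOMEscan kinase panel screen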",
  "data": [
    {"test_system": "DYRK1B", "conditions": "concentration: 1 μM, replicates: in singlicate; n = 1", "units": {"%Inh": "%"}, "values": [
      {"smiles": "CCc1ccc(-c2ccc3c(c2)-c2nn(C)cc2S(=O)(=O)N3C)cc1", "%Inh": 0},
      {"smiles": "Nc1n[nH]c2ncc(-c3ccccc3)cc12", "note": "[SB-517081]", "%Inh": 0},
      {"smiles": "Cc1nc(N(C)[C@H]2CN(C(=O)CC#N)CC[C@H]2C)c2cc[nH]c2n1", "%Inh": 0},
      {"smiles": "COc1ccc(-c2coc3ccc(-c4nnc(SCc5cccc(C#N)c5)o4)cc23)cc1", "%Inh": 0},
      {"smiles": "CCC(=O)c1c(-c2ccccc2)c2cc(Cl)ccc2c(=O)n1Cc1cc(S(C)(=O)=O)n(CCC(C)(C)O)n1", "%Inh": 11},
      {"smiles": "COc1cc2ncn(-c3cc(OCc4ccncc4)c(C(N)=O)s3)c2cc1OC", "note": "[GSK336313]", "%Inh": 19},
      {"smiles": "Nc1nccc2scc(-c3ccc4c(c3)CCN4C(=O)Cc3ccccc3)c12", "note": "[GSK2576924]", "%Inh": 19},
      {"smiles": "COC(=O)c1c(-c2ccccc2)c2cc(Br)ccc2c(=O)n1Cc1ccc(S(C)(=O)=O)cc1", "%Inh": 45},
      {"smiles": "CCCC(=O)Nc1n[nH]c2ncc(-c3cccc4ccccc34)cc12", "note": "[SB-642057]", "%Inh": 0},
      {"smiles": "O=C1NC(=O)C(c2ccccc2)=C1Nc1cccc(O)c1", "note": "[SB-390534]", "%Inh": 0},
      {"smiles": "Cc1nn2c(=O)cc(N3CCOCC3)nc2n1Cc1cccc(Cl)c1Cl", "note": "[GSK2342769]", "%Inh": 29},
      {"smiles": "C[C@@H]1CC[C@H](C(=O)NC2CCCCC2)CN1c1cc(-c2ccc3c(N)n[nH]c3c2)nc(N)n1", "note": "[GSK2291363]", "%Inh": 6},
      {"smiles": "Nc1ncnc2c1ncn2-c1cccc2ccccc12", "note": "[SKF-97184]", "%Inh": 30},
      {"smiles": "COc1cc2ncn(-c3cc(OCc4ccncc4Br)c(C(N)=O)s3)c2cc1OC", "note": "[GW854278]", "%Inh": 8},
      {"smiles": "COc1cc2ncn(-c3cc(OCCCc4ccccc4)c(C(N)=O)s3)c2cc1OC", "note": "[GSK205189]", "%Inh": 0},
      {"smiles": "O=C(Nc1n[nH]c2nc(-c3ccccc3)c(Cl)cc12)C1CC1", "note": "[SB-734909]", "%Inh": 3},
      {"smiles": "COc1ccc(-c2cc3c(C)nc(N)nc3n([C@H]3CC[C@H](OCCO)CC3)c2=O)cn1", "%Inh": 0},
      {"smiles": "CCC(=O)c1c(-c2ccccc2)c2cc(Cl)ccc2c(=O)n1Cc1ccc(C(=O)O)cc1", "%Inh": 39},
      {"smiles": "Cc1nnc(-c2ccc(C)c(-c3ccc(C(=O)O)cc3)c2)o1", "note": "[GW608005]", "%Inh": 0},
      {"smiles": "Cc1ccccc1COc1cc(-n2cnc3cc(Cl)ccc32)sc1C(N)=O", "note": "[GW813349]", "%Inh": 34},
      {"smiles": "Cc1ccc(Oc2ccc(Nc3ncnc4cc[nH]c34)cc2C)cn1", "%Inh": 0},
      {"smiles": "CCCNC(=O)Nc1ccc(Oc2ncnc3ccn(C)c23)cc1", "%Inh": 68},
      {"smiles": "COc1cc(Nc2nccc(N3CCC(NC(=O)C4COc5ccccc5O4)C3)n2)cc(OC)c1OC", "note": "(centres unmarked) [GSK1379761]", "%Inh": 5},
      {"smiles": "COc1cc2ncn(-c3cc(OCc4ccc(S(C)(=O)=O)cc4)c(C(N)=O)s3)c2cc1OC", "note": "[GW869979]", "%Inh": 20},
      {"smiles": "COc1cc(Nc2ccnc3ccc(C(F)(F)F)cc23)cc(OC)c1OC", "note": "[GW577382]", "%Inh": 16},
      {"smiles": "O=C(Nc1n[nH]c2cc(-c3ccccc3F)ccc12)C1CC1", "note": "[SB-733371]", "%Inh": 0},
      {"smiles": "COC(=O)c1c(-c2ccccc2)c2cc(C)ccc2c(=O)n1Cc1ccccc1", "%Inh": 6},
      {"smiles": "FC(F)(F)c1ccc(-c2ncn(CCCN3CCOCC3)c2-c2ccncc2)cc1", "note": "[SB-217780]", "%Inh": 0},
      {"smiles": "Cl.NS(=O)(=O)c1cccc(Nc2cc(-c3ccc(F)cc3)n[nH]2)c1", "note": "[GW824645]", "%Inh": 0},
      {"smiles": "COc1cccc(C2=C(N(C)c3ccccc3)C(=O)NC2=O)c1", "note": "[SB-334865]", "%Inh": 0},
      {"smiles": "Cn1c(=O)c(F)c(Nc2ccc(I)cc2F)c2c(=O)n(OC[C@H](O)CO)cnc21", "%Inh": 0},
      {"smiles": "Fc1cccc(CSc2nnc(-c3ccc4c(c3)CCO4)o2)c1", "%Inh": 37},
      {"smiles": "Nc1ncnc2c1ncn2-c1cccc(F)c1", "note": "[SKF-97560]", "%Inh": 13},
      {"smiles": "COc1cc(OC)cc(-c2cc3cnc(N)nc3nc2NC(=O)NC(C)(C)C)c1", "%Inh": 16},
      {"smiles": "CCc1nc(-c2cccc(C)c2)c(-c2ccncc2)s1", "%Inh": 0},
      {"smiles": "COc1ccc(Nc2nccc(N3CCC(NS(=O)(=O)c4ccc(NC(C)=O)cc4)C3)n2)cc1", "note": "(centres unmarked) [GSK1379729]", "%Inh": 3},
      {"smiles": "COc1ccc(-n2cnc3c(N)ncnc32)cc1", "note": "[SKF-97236]", "%Inh": 0}
    ]},
    {"test_system": "DYRK2", "conditions": "concentration: 1 μM, replicates: in singlicate; n = 1", "units": {"%Inh": "%"}, "values": [
      {"smiles": "CCc1ccc(-c2ccc3c(c2)-c2nn(C)cc2S(=O)(=O)N3C)cc1", "%Inh": 0},
      {"smiles": "Nc1n[nH]c2ncc(-c3ccccc3)cc12", "note": "[SB-517081]", "%Inh": 30},
      {"smiles": "Cc1nc(N(C)[C@H]2CN(C(=O)CC#N)CC[C@H]2C)c2cc[nH]c2n1", "%Inh": 7},
      {"smiles": "COc1ccc(-c2coc3ccc(-c4nnc(SCc5cccc(C#N)c5)o4)cc23)cc1", "%Inh": 2},
      {"smiles": "CCC(=O)c1c(-c2ccccc2)c2cc(Cl)ccc2c(=O)n1Cc1cc(S(C)(=O)=O)n(CCC(C)(C)O)n1", "%Inh": 62},
      {"smiles": "COc1cc2ncn(-c3cc(OCc4ccncc4)c(C(N)=O)s3)c2cc1OC", "note": "[GSK336313]", "%Inh": 23},
      {"smiles": "Nc1nccc2scc(-c3ccc4c(c3)CCN4C(=O)Cc3ccccc3)c12", "note": "[GSK2576924]", "%Inh": 20},
      {"smiles": "COC(=O)c1c(-c2ccccc2)c2cc(Br)ccc2c(=O)n1Cc1ccc(S(C)(=O)=O)cc1", "%Inh": 44},
      {"smiles": "CCCC(=O)Nc1n[nH]c2ncc(-c3cccc4ccccc34)cc12", "note": "[SB-642057]", "%Inh": 4},
      {"smiles": "O=C1NC(=O)C(c2ccccc2)=C1Nc1cccc(O)c1", "note": "[SB-390534]", "%Inh": 0},
      {"smiles": "Cc1nn2c(=O)cc(N3CCOCC3)nc2n1Cc1cccc(Cl)c1Cl", "note": "[GSK2342769]", "%Inh": 0},
      {"smiles": "C[C@@H]1CC[C@H](C(=O)NC2CCCCC2)CN1c1cc(-c2ccc3c(N)n[nH]c3c2)nc(N)n1", "note": "[GSK2291363]", "%Inh": 20},
      {"smiles": "Nc1ncnc2c1ncn2-c1cccc2ccccc12", "note": "[SKF-97184]", "%Inh": 6},
      {"smiles": "COc1cc2ncn(-c3cc(OCc4ccncc4Br)c(C(N)=O)s3)c2cc1OC", "note": "[GW854278]", "%Inh": 30},
      {"smiles": "COc1cc2ncn(-c3cc(OCCCc4ccccc4)c(C(N)=O)s3)c2cc1OC", "note": "[GSK205189]", "%Inh": 0},
      {"smiles": "O=C(Nc1n[nH]c2nc(-c3ccccc3)c(Cl)cc12)C1CC1", "note": "[SB-734909]", "%Inh": 8},
      {"smiles": "COc1ccc(-c2cc3c(C)nc(N)nc3n([C@H]3CC[C@H](OCCO)CC3)c2=O)cn1", "%Inh": 0},
      {"smiles": "CCC(=O)c1c(-c2ccccc2)c2cc(Cl)ccc2c(=O)n1Cc1ccc(C(=O)O)cc1", "%Inh": 15},
      {"smiles": "Cc1nnc(-c2ccc(C)c(-c3ccc(C(=O)O)cc3)c2)o1", "note": "[GW608005]", "%Inh": 8},
      {"smiles": "Cc1ccccc1COc1cc(-n2cnc3cc(Cl)ccc32)sc1C(N)=O", "note": "[GW813349]", "%Inh": 19},
      {"smiles": "Cc1ccc(Oc2ccc(Nc3ncnc4cc[nH]c34)cc2C)cn1", "%Inh": 0},
      {"smiles": "CCCNC(=O)Nc1ccc(Oc2ncnc3ccn(C)c23)cc1", "%Inh": 24},
      {"smiles": "COc1cc(Nc2nccc(N3CCC(NC(=O)C4COc5ccccc5O4)C3)n2)cc(OC)c1OC", "note": "(centres unmarked) [GSK1379761]", "%Inh": 19},
      {"smiles": "COc1cc2ncn(-c3cc(OCc4ccc(S(C)(=O)=O)cc4)c(C(N)=O)s3)c2cc1OC", "note": "[GW869979]", "%Inh": 1},
      {"smiles": "COc1cc(Nc2ccnc3ccc(C(F)(F)F)cc23)cc(OC)c1OC", "note": "[GW577382]", "%Inh": 0},
      {"smiles": "O=C(Nc1n[nH]c2cc(-c3ccccc3F)ccc12)C1CC1", "note": "[SB-733371]", "%Inh": 3},
      {"smiles": "COC(=O)c1c(-c2ccccc2)c2cc(C)ccc2c(=O)n1Cc1ccccc1", "%Inh": 0},
      {"smiles": "FC(F)(F)c1ccc(-c2ncn(CCCN3CCOCC3)c2-c2ccncc2)cc1", "note": "[SB-217780]", "%Inh": 25},
      {"smiles": "Cl.NS(=O)(=O)c1cccc(Nc2cc(-c3ccc(F)cc3)n[nH]2)c1", "note": "[GW824645]", "%Inh": 24},
      {"smiles": "COc1cccc(C2=C(N(C)c3ccccc3)C(=O)NC2=O)c1", "note": "[SB-334865]", "%Inh": 0},
      {"smiles": "Cn1c(=O)c(F)c(Nc2ccc(I)cc2F)c2c(=O)n(OC[C@H](O)CO)cnc21", "%Inh": 0},
      {"smiles": "Fc1cccc(CSc2nnc(-c3ccc4c(c3)CCO4)o2)c1", "%Inh": 7},
      {"smiles": "Nc1ncnc2c1ncn2-c1cccc(F)c1", "note": "[SKF-97560]", "%Inh": 13},
      {"smiles": "COc1cc(OC)cc(-c2cc3cnc(N)nc3nc2NC(=O)NC(C)(C)C)c1", "%Inh": 0},
      {"smiles": "CCc1nc(-c2cccc(C)c2)c(-c2ccncc2)s1", "%Inh": 0},
      {"smiles": "COc1ccc(Nc2nccc(N3CCC(NS(=O)(=O)c4ccc(NC(C)=O)cc4)C3)n2)cc1", "note": "(centres unmarked) [GSK1379729]", "%Inh": 3},
      {"smiles": "COc1ccc(-n2cnc3c(N)ncnc32)cc1", "note": "[SKF-97236]", "%Inh": 0}
    ]}
  ]
}
